TDP1 cell noCPT: qHTS for Inhibitors of human tyrosyl-DNA phosphodiesterase 1 (TDP1): qHTS in cells in absence of CPT; DT40 Tdp1-/- hTDP1 cells, no CPT, ATP luminescence, 48 h; Potency, µM (titrated, usually from 46.2 µM), without a hit: top-dose activity change, negative = growth inhibition, usual class: inhibitors; 15% of 420,000 active; also: potency is read from the fitted curve at half-maximal effect; % is scaled to controls: 0 for no effect and ±100 for the full control effect; nearly all actives have a fitted effect of over 55% in size
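Readout: luminescence from CellTiter-Glo after 30 min in the dark at RT. Cells: DT40 Tdp1-/- with stable hTDP1, 400/well. Exposure: compounds alone, ≥48 hr, 37 °C.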
DRD3 antagonist: blocks the human D3 dopamine receptor; P35462; D3R cells, DiscoveRx beta-arrestin luminescence, antagonist mode; active compounds read low; max response, negative = inhibition, %; 2.5% of 360,000 active; AID 652054; in the data active = max response below about -50%; inconclusive = no clear call, values can overlap the other calls; also: % is scaled to controls: 0 for no effect and ±100 for the full control effect
Target sequence (P35462 whole entry, looked up): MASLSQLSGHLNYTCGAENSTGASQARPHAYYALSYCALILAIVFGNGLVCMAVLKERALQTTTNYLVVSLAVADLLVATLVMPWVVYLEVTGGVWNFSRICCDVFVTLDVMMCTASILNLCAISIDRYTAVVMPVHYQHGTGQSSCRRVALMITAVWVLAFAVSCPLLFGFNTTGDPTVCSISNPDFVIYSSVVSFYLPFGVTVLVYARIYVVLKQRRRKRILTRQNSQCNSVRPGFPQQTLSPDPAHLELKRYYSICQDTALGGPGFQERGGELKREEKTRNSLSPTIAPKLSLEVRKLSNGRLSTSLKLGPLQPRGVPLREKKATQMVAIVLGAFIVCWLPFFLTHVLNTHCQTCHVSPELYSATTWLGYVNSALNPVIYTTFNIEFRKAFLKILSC
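Cells plated overnight at 1500 cells/well, then exposed to library compounds with dopamine controls for 90 minutes at 37 degrees C. DiscoveRx reagent added for 30–60 minutes at room temperature; luminescence read, quantitative HTS format.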
D3 ag: agonists of human D3 dopamine receptor. P35462. D3R DiscoveRx beta-arrestin cells, luminescence, 90 min. max activation, %. 0.58% of 410,000 active; in the data active = max activation above about 30%; also: 0% is about no effect
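Cells at 1500/well, incubated overnight, then treated with pinned compounds (dopamine as control) for 90 min at 37 degrees C. DiscoveRx reagent added for 30 - 60 minutes at room temperature; luminescence read.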
IL-1B inflam inh: blocks inflammasome-driven IL-1 beta release | activity change, % at 57.5 µM | 4.7% of 360,000 active | THP-1 LPS/ATP IL-1B secretion, AlphaLISA, 16 h; active compounds read low | AID 743279; in the data active = activity change below about -50%; inconclusive = mostly about -30% to -49%; also: % is scaled to controls: 0 for no effect and ±100 for the full control effect
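Secreted IL-1B measured by AlphaLISA bead assay after 16 h compound exposure of THP-1 cells; compounds (final up to 57.5 uM) added 1 h before LPS (250 ng/mL) and ATP (1.25 mM) stimulation; lower signal means less secretion.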
DT40 TDP1 CPT: DT40-hTDP1 cell growth loss with CPT | chicken DT40 Tdp1-/-;hTDP1 cells + 20 nM CPT, ATP luminescence, 48 h | Potency, µM (doses to about 46.2 µM), for inactives: at the top dose activity change, negative = growth inhibition, hits mostly inhibitors | 12% of 420,000 active | AID 686979; also: potency is read from the fitted curve at half-maximal effect; % is scaled to controls: 0 for no effect and ±100 for the full control effect; nearly all actives have a fitted effect of over 55% in size
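Cell growth measured by CellTiter-Glo luminescence after a minimum 48 h, 37 C compound exposure with 20 nM CPT in Tdp1-knockout DT40 cells stably expressing hTDP1, seeded 400/well; qHTS titration format.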
ClpP mod: qHTS Assay for Activators of ClpP | ATP-dependent Clp protease proteolytic subunit (Bacillus subtilis (strain 168)), P80244 | purified B. subtilis ClpP, FRET peptide cleavage, 20 min | Potency, µM (titrated, usually from 57.5 µM), for the others: top-dose activity change, negative = active | 1.9% of 340,000 active | AID 651965, 2013; active = well fitted falling curve with a large enough effect; inconclusive = small, poorly fitted or top-dose-only effect; inactive = no such curve, though single readings can be large or run the other way; also: potency is read from the fitted curve at half-maximal effect; the source files actives as falling curves though it sought activators and does not explain the sign; nearly all actives have a fitted effect of over 65% in size
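Buffer: 100 mM Tris/HCl pH8, 100 mM KCl, 0.05% low protease BSA, 2.5% glycerol, 0.01% Tween-20. ClpP 10 microg/mL final; 20 min RT; delta FRET normalized to ADEP and DMSO controls.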
Numbers without * were called inactive; ? = inconclusive; · = no result given. This is a sample that favours compounds with a hit; in the whole collection about 21% have one here. Unless noted, calls follow the shape of the dose curve; as a rule, active = well fitted inhibition curve with a large enough effect; inconclusive = small, poorly fitted or top-dose-only effect; inactive = flat fitted curve, though single readings scatter.

SMILES	TDP1 cell noCPT	DRD3 antagonist	D3 ag	IL-1B inflam inh	DT40 TDP1 CPT	ClpP mod
CCOC(=O)C(C)On1c(-c2cccc(Cl)c2)nc2ccc([N+](=O)[O-])cc21 (stereo not drawn)	21µM*	6	-1	-17	?	2%
COc1cc(OC)cc(C2=Cc3ccc(OC)cc3C(CC(C)=O)N2c2ccc(-c3cccs3)cc2)c1 (stereo not drawn)	8.2µM*	0	6	0	21µM*	-4%
COc1ccc(C(=O)OC(C)C(=O)NC2CCCCC2C)cc1S(=O)(=O)N1CCOCC1 (stereo not drawn)	-2%	6	-4	5	-8%	-1%
O=C(O)/C=C/c1ccc2ccccc2n1	-27%	-11	-7	-71*	?	-1%
Cn1c(=O)c2cc(NC(=S)NC3CCCCC3)ccc2n1C/C=C/c1ccccc1	-23%	12	-3	?	?	5%
COc1ccc(NC(=O)CC(c2ccc(F)cc2)c2ccc(OC(C)C)cc2)cc1 (stereo not drawn)	21µM*	-4	5	9	?	1%
COc1ccc2c(c1)C(=O)N(c1ccc(C)cc1C)C(=O)C2	21µM*	22	5	14	13µM*	·
CN(C(=O)c1cc(-c2ccccc2)on1)C1CCCCC1	-14%	-4	-12	-29	19%	·
CCn1c(=O)cc(OCC(=O)N(C)c2ccccc2F)c2ccccc21	-26%	-6	-4	-16	-19%	-8%
CCN(CC)c1ccc(-c2nn3c(-c4cccnc4)nnc3s2)cc1	21µM*	-11	4	-6	18µM*	-25%
Cc1cc(NC(=O)Nc2cccc(C(F)(F)F)c2)no1	?	13	-4	7	-4%	-4%
CCCCN(C)c1c(C)nc2ccc(C(=O)NCCOc3ccc(OC)cc3)cn12	18µM*	1	14	-13	13µM*	-1%
COc1ccc(C)cc1Nc1c2c(nc3nc(-c4cccs4)nn13)CCCC2	-25%	·	8	·	6%	-14%
O=C(CN1C(=O)COc2ccc(S(=O)(=O)Nc3ccccc3)cc21)NCc1ccccc1Cl	?	·	-15	·	?	0%
Cc1ccnc(NC(=O)CSc2ccccn2)c1	-17%	0	-2	6	6%	0%
CC(C)Cc1nccs1	-1%	8	2	24	3%	0%
CCN(CC)c1ccc(/C=N/N2CCN(Cc3ccc(C)cc3)CC2)c(O)c1	?	-59*	-67	-16	?	-1%
COc1ccc(Oc2c(C)oc3c(CN4CCOCC4)c(O)ccc3c2=O)cc1	-18%	5	-2	6	-8%	32µM*
Cc1cc(NC(=O)CSc2nnnn2-c2ccc(C)c(Cl)c2)no1	-6%	-3	-5	-1	-19%	·
CC(C)CCNS(=O)(=O)c1ccc(N2CCCCS2(=O)=O)cc1	9.2µM*	·	-9	·	12µM*	-1%
O=[N+]([O-])c1ccc(C(O)CN2CCN(C/C=C/c3ccccc3)CC2)cc1 (stereo not drawn)	29µM*	-22	-25	?	?	·
Cc1ccc(C)c(CSc2nnc3[nH]c(=O)cc(C)n23)c1	4%	·	-5	·	10%	-2%
COc1ccc(C2=CSC3=NCCN23)cc1OC	?	31	-4	12	5%	-3%
CC(=O)Nc1ccc(S(=O)(=O)N(Cc2cc3ccc(C)cc3[nH]c2=O)CC2CCCO2)cc1 (stereo not drawn)	?	2	-5	-9	-21%	-19%
CCOc1ccc(C(=O)NC(=S)N(Cc2ccccc2)Cc2ccccc2)cc1	?	-22	-22	1	21µM*	1%

Screens as filed in PubChem BioAssay.
